Source: PubChem BioAssay
Active and inactive are the calls of the source.

Columns and labels:
[1] = small molecules captured by biotinylated probe aFSTL3 – biochemical, small-molecule microarray, fluorescence 635/667, stem cell growth factor project, primary screen (AID 1064); settings: higher = more signal;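 also: measures binding of the biotinylated anti-FSTL3 antibody to printed compounds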
[2] = binders from COS7 lysate, DM2A8 probe, primary screen, torsin A project, cell lysate, small-molecule microarray, fluorescence 635/667 (AID 1065); settings: higher = more signal, COS7 lysate expressing mutant human TOR1A
[3] = small molecules captured by biotinylated probe aFGF2 – biochemical, small-molecule microarray, fluorescence 635/667, stem cell growth factor project, primary screen (AID 1067); settings: higher = more signal;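 also: measures binding of biotinylated aFGF2 protein to printed compounds on slides; z-score merges feature fluorescence and signal-to-noise across triplicate slides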
[4] = small molecules captured by biotinylated probe aFGF10 – biochemical, small-molecule microarray, fluorescence 635/667, stem cell growth factor project, primary screen (AID 1071); settings: higher = more signal;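 also: score merges 667 nm spot intensity and signal to noise from triplicate slides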
[5] = biological target: Neurogenic locus notch homolog protein 2 (Homo sapiens) (UniProt Q04721); experiment: small molecules binding Notch2 protein – biochemical, small-molecule microarray, 635 nm fluorescence, stem cell growth factors, primary screen (AID 1073); settings: higher = more signal
[6] = biological target: Pro-neuregulin-1, membrane-bound isoform (Homo sapiens) (UniProt Q02297); experiment: small molecules binding neuregulin-1 protein – biochemical, small-molecule microarray, fluorescence 635/667, psychiatric disease protein project, primary screen (AID 1075); settings: NRG1 binding, 635 nm fluorescence, higher = more signal;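 also: score combines 667 nm spot fluorescence with signal to noise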
[7] = test system: Neuregulin-1 EGF-like domain; experiment: small molecules binding NRG1 EGF domain – biochemical, small-molecule microarray, 635 nm fluorescence, primary screen (AID 1081); settings: higher = more signal;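 also: binding of the protein to compounds printed on small-molecule microarray slides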
[8] = FRG1 expression reporter modulators in myotubes – cell-based, C2C12 myotubes, firefly/Renilla luciferase, luminescence, FRG1 inhibition for FSHD, primary screen (AID 1084); settings: FRG1 promoter luciferase, higher = more signal, called active from +8 up or from −8 down
[9] = small molecules captured by biotinylated probe aFST – biochemical, small-molecule microarray, fluorescence 635/667, stem cell growth factor project, primary screen (AID 1086); settings: higher = more signal;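 also: score merges 667 nm fluorescence with signal-to-noise of each printed compound spot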
[10] = binders of probe aHhip on microarray, primary screen, stem cell growth factor project, biochemical, small-molecule microarray, fluorescence 635/667 (AID 1087); settings: higher = more signal;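 also: score merges spot fluorescence at 667nm with spot signal to noise ratio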
[11] = test system: PRMT1 (protein arginine N-methyltransferase 1); experiment: small molecules binding arginine methyltransferase PRMT1 – biochemical, small-molecule microarray, 635 nm fluorescence, primary screen (AID 1088); settings: higher = more signal;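 also: binding of Prmt1 protein to compounds spotted on small-molecule microarray slides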
[12] = growth effects on S. cerevisiae YJM789 – YJM789 clinical isolate, OD600, 24 h, basal, primary screen (AID 1089); settings: higher = more signal, called active from +8 up or from −8 down;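 also: growth of clinical yeast isolate S. cerevisiae YJM 789 seeded 1000 cells per well; test concentration not given here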
[13] = S. pombe growth modifiers, basal conditions – strain 972, OD600, 24 h, no modulator, primary screen (AID 1090);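 also: basal condition with compound alone and no growth modifier present; test concentration not given here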; settings: S. pombe 972 growth, higher = more signal, called active from +8 up or from −8 down
[14] = budding yeast growth modifiers under rapamycin – strain BY4716, OD600, 96 h, primary screen (AID 1091); also: test concentration not given here; settings: S. cerevisiae BY4716 + rapamycin, higher = more signal, called active from +8 up or from −8 down
[15] = biological target: Torsin-1A-interacting protein 2 (Homo sapiens) (UniProt Q8NFQ8); experiment: small molecules binding lysate-expressed LULL1 – cell lysate, human LULL1 lysate, 635/667 nm fluorescence, primary screen (AID 1092); settings: small-molecule microarray, hLULL1 lysate binding, 635 nm fluorescence; higher = more signal;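 also: probe is lysate of COS7 cells overexpressing human LULL1; score merges per-feature 667 nm fluorescence with signal-to-noise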
[16] = optical density change of DRC41 E. coli – strain DRC41, OD650, 24 h, E. coli filamentation project, primary screen (AID 1093);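 also: MC1000 strain lacking acrAB efflux and sulA so SOS filamentation is blocked; test concentration not given here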; settings: E. coli DRC41 growth, higher = more signal, called active from +8 up or from −8 down
[17] = probe aLefty2 binding to arrayed compounds – biochemical, biotinylated probe, 635/667 nm fluorescence, primary screen (AID 1094); settings: small-molecule microarray, higher = more signal;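 also: score merges spot fluorescence near 667 nm with spot signal-to-noise ratio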
[18] = test system: Noggin (protein binding on small-molecule microarray); experiment: small molecules binding Noggin protein – biochemical, 635/667 nm fluorescence, primary screen (AID 1095); settings: 635 nm fluorescence, higher = more signal;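 also: score merges 667 nm feature fluorescence with signal to noise over triplicate slides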
[19] = biological target: Neurogenic locus notch homolog protein 3 (Homo sapiens) (UniProt Q9UM47); experiment: small molecules binding NOTCH3 protein – biochemical, 635/667 nm fluorescence, primary screen (AID 1096); settings: small-molecule microarray, 635 nm fluorescence, higher = more signal
[20] = probe aEGFR binding to arrayed compounds – biochemical, biotinylated probe, 635/667 nm fluorescence, primary screen (AID 1097); settings: small-molecule microarray, higher = more signal;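 also: probe is a biotinylated anti-EGFR antibody binding compounds printed on slides; score combines fluorescence near 667 nm and signal to noise of each spot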

Sequence of Neurogenic locus notch homolog protein 3 (Homo sapiens) (Q9UM47 whole entry, looked up): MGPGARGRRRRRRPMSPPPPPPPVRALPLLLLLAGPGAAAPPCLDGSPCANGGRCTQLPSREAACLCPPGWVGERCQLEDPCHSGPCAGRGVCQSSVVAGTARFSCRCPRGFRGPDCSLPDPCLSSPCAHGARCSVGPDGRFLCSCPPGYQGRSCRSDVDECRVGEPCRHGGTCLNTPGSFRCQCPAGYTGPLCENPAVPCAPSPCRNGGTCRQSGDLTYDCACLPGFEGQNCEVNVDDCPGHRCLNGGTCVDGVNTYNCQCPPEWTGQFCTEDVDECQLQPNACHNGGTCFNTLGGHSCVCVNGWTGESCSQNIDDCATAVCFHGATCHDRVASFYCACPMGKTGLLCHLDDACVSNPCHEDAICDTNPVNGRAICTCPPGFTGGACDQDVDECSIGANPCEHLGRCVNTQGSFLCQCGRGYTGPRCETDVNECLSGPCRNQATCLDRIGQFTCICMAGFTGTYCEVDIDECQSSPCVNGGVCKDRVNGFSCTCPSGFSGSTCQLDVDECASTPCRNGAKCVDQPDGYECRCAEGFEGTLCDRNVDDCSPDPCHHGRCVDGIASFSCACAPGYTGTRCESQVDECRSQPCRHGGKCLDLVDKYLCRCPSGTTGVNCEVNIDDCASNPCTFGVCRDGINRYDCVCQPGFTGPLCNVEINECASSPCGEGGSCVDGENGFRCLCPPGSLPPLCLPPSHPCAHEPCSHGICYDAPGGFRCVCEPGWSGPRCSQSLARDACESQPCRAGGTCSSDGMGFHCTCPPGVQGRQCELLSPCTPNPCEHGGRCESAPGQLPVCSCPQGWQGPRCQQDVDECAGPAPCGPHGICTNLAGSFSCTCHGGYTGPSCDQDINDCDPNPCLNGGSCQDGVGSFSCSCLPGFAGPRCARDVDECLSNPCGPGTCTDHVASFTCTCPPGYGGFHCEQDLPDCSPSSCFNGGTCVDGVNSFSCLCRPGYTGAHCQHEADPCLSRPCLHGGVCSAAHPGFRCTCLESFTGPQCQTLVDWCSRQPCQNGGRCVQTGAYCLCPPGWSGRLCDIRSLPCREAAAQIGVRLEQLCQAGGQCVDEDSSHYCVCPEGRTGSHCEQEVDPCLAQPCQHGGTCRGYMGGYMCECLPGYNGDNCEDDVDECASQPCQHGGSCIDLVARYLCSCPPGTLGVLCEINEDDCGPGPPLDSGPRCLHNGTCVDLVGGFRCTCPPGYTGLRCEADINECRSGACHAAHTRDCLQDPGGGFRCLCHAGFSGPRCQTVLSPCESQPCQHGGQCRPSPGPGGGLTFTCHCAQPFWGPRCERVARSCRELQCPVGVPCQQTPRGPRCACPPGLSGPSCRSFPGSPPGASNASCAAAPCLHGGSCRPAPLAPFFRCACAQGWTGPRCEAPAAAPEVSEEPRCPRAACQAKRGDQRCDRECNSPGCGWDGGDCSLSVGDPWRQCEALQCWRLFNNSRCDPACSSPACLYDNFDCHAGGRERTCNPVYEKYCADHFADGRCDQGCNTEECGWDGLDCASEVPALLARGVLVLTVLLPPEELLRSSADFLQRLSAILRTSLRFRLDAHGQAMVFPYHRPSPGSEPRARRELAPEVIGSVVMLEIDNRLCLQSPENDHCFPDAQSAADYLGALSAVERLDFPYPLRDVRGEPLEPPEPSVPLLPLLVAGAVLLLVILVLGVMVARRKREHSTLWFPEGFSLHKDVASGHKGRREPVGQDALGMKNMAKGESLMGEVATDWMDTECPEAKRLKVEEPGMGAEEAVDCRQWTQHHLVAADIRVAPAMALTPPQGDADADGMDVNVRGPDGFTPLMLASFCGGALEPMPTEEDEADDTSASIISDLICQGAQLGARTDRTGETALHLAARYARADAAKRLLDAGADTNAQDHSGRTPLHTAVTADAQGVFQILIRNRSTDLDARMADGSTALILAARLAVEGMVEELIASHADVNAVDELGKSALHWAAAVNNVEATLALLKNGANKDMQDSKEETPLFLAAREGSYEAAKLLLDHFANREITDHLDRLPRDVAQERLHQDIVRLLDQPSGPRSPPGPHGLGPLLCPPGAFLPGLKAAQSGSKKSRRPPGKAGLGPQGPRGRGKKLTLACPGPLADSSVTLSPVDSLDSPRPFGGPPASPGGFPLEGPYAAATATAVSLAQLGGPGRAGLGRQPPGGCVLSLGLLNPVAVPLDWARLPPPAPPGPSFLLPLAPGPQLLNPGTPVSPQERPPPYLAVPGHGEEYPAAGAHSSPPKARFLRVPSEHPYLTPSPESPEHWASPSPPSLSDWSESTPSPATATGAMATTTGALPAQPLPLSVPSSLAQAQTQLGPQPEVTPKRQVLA
Sequence of Torsin-1A-interacting protein 2 (Homo sapiens) (Q8NFQ8 whole entry, looked up): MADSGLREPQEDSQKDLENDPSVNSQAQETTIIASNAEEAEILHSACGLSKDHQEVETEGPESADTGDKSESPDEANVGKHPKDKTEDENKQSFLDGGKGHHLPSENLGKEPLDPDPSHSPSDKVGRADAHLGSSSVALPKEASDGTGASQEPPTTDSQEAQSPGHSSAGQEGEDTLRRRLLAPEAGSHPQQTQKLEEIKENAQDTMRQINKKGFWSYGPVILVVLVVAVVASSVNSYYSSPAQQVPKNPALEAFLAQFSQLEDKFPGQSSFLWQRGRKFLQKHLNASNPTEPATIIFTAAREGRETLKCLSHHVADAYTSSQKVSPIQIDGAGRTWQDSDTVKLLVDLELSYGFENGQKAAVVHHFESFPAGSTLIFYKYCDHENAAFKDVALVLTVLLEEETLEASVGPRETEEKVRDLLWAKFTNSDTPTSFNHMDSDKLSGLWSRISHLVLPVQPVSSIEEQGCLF
Sequence of Pro-neuregulin-1, membrane-bound isoform (Homo sapiens) (Q02297 whole entry, looked up, the tested form may be a part, canonical isoform): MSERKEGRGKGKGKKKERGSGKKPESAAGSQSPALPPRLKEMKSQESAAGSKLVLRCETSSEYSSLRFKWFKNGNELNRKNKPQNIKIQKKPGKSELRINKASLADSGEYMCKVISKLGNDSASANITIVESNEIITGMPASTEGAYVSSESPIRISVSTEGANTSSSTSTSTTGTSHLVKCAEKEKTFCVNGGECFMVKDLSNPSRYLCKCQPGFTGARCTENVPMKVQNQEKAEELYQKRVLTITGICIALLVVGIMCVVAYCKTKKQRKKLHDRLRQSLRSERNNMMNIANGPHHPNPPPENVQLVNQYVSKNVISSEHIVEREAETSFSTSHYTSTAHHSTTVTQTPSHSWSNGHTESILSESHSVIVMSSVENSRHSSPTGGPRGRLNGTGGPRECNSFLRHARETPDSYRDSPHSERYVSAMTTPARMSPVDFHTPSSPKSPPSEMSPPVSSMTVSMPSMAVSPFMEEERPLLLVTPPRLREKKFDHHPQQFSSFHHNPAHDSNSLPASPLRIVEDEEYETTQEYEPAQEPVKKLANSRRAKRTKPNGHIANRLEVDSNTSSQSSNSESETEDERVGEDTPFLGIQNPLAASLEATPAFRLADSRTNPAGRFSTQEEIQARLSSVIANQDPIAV

Structure (SMILES) | composite z-score [1] | composite z-score [2] | composite z-score [3] | composite z-score [4] | composite z-score [5] | composite z-score [6] | composite z-score [7] | z-score [8] | composite z-score [9] | composite z-score [10] | composite z-score [11] | z-score [12] | z-score [13] | z-score [14] | composite z-score [15] | z-score [16] | composite z-score [17] | composite z-score [18] | composite z-score [19] | composite z-score [20]
C=CCN1C(=O)[C@@]2(CCS(=O)(=O)c3ccccc3)N=C(c3ccc(OCCCO)cc3)O[C@H]2c2ccccc21 | 0.162 | 0.42 | 0.0076 | 0.362 | 1.44 | 1.72 | 1.24 | -3.77 (inactive) | 1.03 | -0.0672 | 1.54 | 0.15 (inactive) | -0.0698 (inactive) | 3.13 (inactive) | 2.88 | 0.192 (inactive) | -0.0177 | 1.43 | 1.12 | 0.154
COCCOC(=O)N1C(=O)[C@@]2(c3ccccc31)[C@H](C(=O)N1CCN(c3ncccn3)CC1)[C@H]1C(=O)O[C@H](c3ccccc3)[C@H](c3ccccc3)N1[C@@H]2c1ccc(O)cc1 | 0.149 | 0.0128 | -0.0136 | 0.879 | 0.186 | 1.36 | 0.335 | -0.79 (inactive) | -0.0574 | 0.0523 | 1.55 | 0.232 (inactive) | 1.07 (inactive) | 1.72 (inactive) | 2.25 | 1.48 (inactive) | -0.122 | 0.161 | 0.679 | -0.184
COC(=O)[C@@]1(Cc2ccccc2)[C@H]2c3cc(C(=O)N(C)C)n(CCc4ccc(O)c(OC)c4)c3C[C@H]2CN1C(=O)c1ccccc1 | 0.514 | 0.283 | 0.356 | 0.557 | 0.749 | 0.258 | 0.781 | 0.96 (inactive) | 1.34 | 2.09 | -0.26 | 0.031 (inactive) | -0.0531 (inactive) | 0.409 (inactive) | 0.47 | -0.452 (inactive) | 0.425 | 0.374 | 0.489 | 0.992
CCCCC(=C=CC[C@@H](O)c1ccccc1OCCO)C[C@@H](O)COCc1ccccc1 | -0.0745 | 0.0282 | -0.101 | -0.333 | -0.768 | 0.852 | 0.115 | -2.9 (inactive) | -0.462 | -0.201 | 1.13 | -1.69 (inactive) | -2.1 (inactive) | -1.26 (inactive) | 1.91 | 1.31 (inactive) | -0.166 | 0.404 | 0.185 | -0.209
CCCCO[C@H]1C[C@H]2C(I)=C[C@@H]1C(=O)[C@]21CO1 | -0.329 | 0.823 | -0.0706 | 0.0657 | -0.361 | -0.149 | -0.44 | 1.43 (inactive) | -0.323 | -0.236 | -0.429 | -1.88 (inactive) | -4.81 (inactive) | -1.68 (inactive) | -1.03 | -1.25 (inactive) | -0.126 | 0.359 | 0.0532 | -0.19
